Results published in ChEMBL document CHEMBL3988442, “University of Dundee, Small-Polar-MMV Screening Library” (2021).
The campaign covered roughly 48,000 compounds. About 13,000 (27%) showed an effect of 50% or more. Some of the results follow.

tested on: Wolbachia pipientis; assay: Anti-Wolbachia Cell-Based Screen; assay type: functional; set-up: scale not given: in the data most compounds retested in dose-response had high values; settings: 5 µM

| SMILES | Percent Effect |
| --- | --- |
| O=C(O)C(F)(F)F.O=C1N(Cc2cccnc2)CCC12CCCN(c1ncc(F)cn1)C2 (stereo not given) | 109.4% |
| CC(C1CCN(Cc2ccc(N(C)C)nc2)CC1)N(C)C (stereo not given) | 14.62% |
| Cc1nnc([C@H]2C[C@H]3OCC[C@H]3N(S(=O)(=O)CC(C)C)C2)o1 | -13.43% |
| O=C(Cc1ccc2c(c1)CCO2)N1CCCC1Cn1cccn1 (stereo not given) | 102% |
| Cc1ccc(C(=O)N(CC(=O)O)CC(C)C)cc1F | 102.6% |
| Cc1cnn(CC2CCCN2C(=O)c2cccc(-n3cnnn3)c2)c1 (stereo not given) | -8.957% |
| COc1cc(N2C[C@H]3CN(C(=O)c4cccnc4)C[C@H]3C2)ncn1.O=C(O)C(F)(F)F | -0.6433% |
| Cc1ccc(NC2CCN(C(=O)c3n[nH]c4ccccc34)CC2)nn1 | -3.019% |
| c1cnnc(N2CCCC(NCc3ccc(-n4cncn4)cc3)C2)c1 (stereo not given) | -12.46% |
| Cc1nc(NS(=O)(=O)c2ccc(C)c(Br)c2)no1 | -20.05% |
| O=C(COCc1ccccc1)N1CCCC1c1noc(C2CC2)n1 (stereo not given) | 106.9% |
| O=C(CN1CCc2[nH]c3ccccc3c2C1)NCc1ccco1 | -4.019% |
| Cc1ccnc(NC(=O)C2CCCO2)c1 (stereo not given) | 0.6753% |
| Cc1cc(C(=O)N2CCn3cnc(COCC4CC4)c3C2)no1 | -11.47% |
| Cc1cc(CS(=O)(=O)NC2CCCCC2)on1 | 4.481% |
| COCC(=O)N1CCCC(C(=O)NCc2cc(CC(C)C)on2)C1 (stereo not given) | 3.91% |
| Cc1cc(CN2CCC(c3ccnn3CCO)CC2)no1 | -5.622% |
| CN1CCCC(CCC(=O)N2CCc3onc(C(=O)N(C)C)c3C2)C1 (stereo not given) | 14.32% |
| O=C(NCCN1CCC(c2cccs2)CC1)c1ccccc1C(F)(F)F | 6.812% |
| CC(C)CN1C[C@@H]2CN(C(=O)c3cccn3C)C[C@@H]2C1=O | -8.322% |
| Cc1nc(CN2CCCC(c3cnccn3)C2)cs1 (stereo not given) | 124.4% |
| Cc1nn(C)cc1CNCc1ccc(N(C)C)cc1 | 119.7% |

| SMILES | Percent Effect |
| --- | --- |
| CC(C)NC(=O)NCc1ccccc1NS(=O)(=O)c1ccccc1 | 15.1% |
| Cc1n[nH]cc1CNCC(c1ccsc1)N(C)C (stereo not given) | 26.65% |
| CC(C)NC(=O)CN(C)C1CCN(c2ccc(C#N)cn2)CC1 | -9.804% |
| Cc1oc(-c2ccoc2)nc1CN1CCCCC1CCc1ccccc1 (stereo not given) | -13.12% |
| CN(C)Cc1ccc(C2CCCCN2C(=O)c2cc(C3CC3)n[nH]2)cc1 (stereo not given) | 2.856% |
| COc1c(C2CCCN2C(=O)c2cc(Cl)c[nH]2)c(C)nn1C (stereo not given) | 7.72% |
| O=C(c1coc(CN2CCN(c3ccccc3F)CC2)n1)N1CC=CC1 | -19.74% |
| Cc1cn2c(n1)CCC(NC(=O)CCn1ccnn1)C2 (stereo not given) | -2.127% |
| CC(C)(C)c1c[nH]c([C@@H]2COCCN2C2CCC2)n1 | -8.065% |
| O=C(O)C(c1cccc2c1OCC2)N1CCC(N2CCSCC2)CC1 (stereo not given) | 4.197% |
| CCc1ccccc1OCCN1CC[C@@]2(O)CCNC[C@H]2C1 | 3.949% |
| COc1ccc(-n2ncc(C(C)NC3CCSCC3)c2C)cc1 (stereo not given) | -4.294% |
| OCc1cc2ccccc2nc1NCC1(O)CCC1 | 2.986% |
| Cc1cc(N2CCC(N(C)Cc3cc(=O)c(O)co3)CC2)nc(C)n1 | -0.2819% |
| CCc1csc(C2CCCN(C(=O)c3cnc[nH]3)C2)n1 (stereo not given) | 106.6% |
| NC(=O)C1(CCCc2ccncc2)CCCN1 (stereo not given) | 96.03% |
| COc1ccc(-c2noc(C(CC(C)C)N3CCCCC3=O)n2)cn1 (stereo not given) | 9.971% |
| CCOC(=O)[C@@H]1[C@@H](O)C(=O)N(C)C12CCN(C(=O)c1ccco1)CC2 | 104.5% |
| COc1ncccc1-c1cc(C(N)=O)ccn1 | 12.1% |
| CC(C)CC(=O)Nc1cc(C(=O)N(C)C(C)C)ccc1Cl | -13.72% |
| CCc1nccn1CCC(=O)N1C[C@H]2CC[C@@H]1CN(C(=O)N(C)C)C2 | -6.839% |
| CN(C)CC(=O)N1Cc2ncn(C)c2C(COCC2CCOCC2)C1 (stereo not given) | 11.09% |

| SMILES | Percent Effect |
| --- | --- |
| CCSc1ncc(CN2CCN(c3nc(C)cnc3C)CC2)cn1 | -7.047% |
| Cc1noc(C)c1C(=O)NCC(c1ccsc1)N(C)C (stereo not given) | 115.3% |
| CNC(=O)[C@@H]1[C@H]2CN(Cc3ccccn3)CCN2C[C@H]1c1ccccc1 | 121% |
| CC(C)c1nccc(CN(C)Cc2cccc(-n3cccn3)c2)n1 | 104.6% |
| COCCNC(=O)c1cc(C)nc(C2CCN(C)CC2)n1 | 102.6% |
| Cc1cc(C)c(Cn2cncn2)cc1CN1CC[C@H](CO)[C@@H](O)C1 | 2.193% |
| CCn1c(C2CCCN(Cc3cc(C)cc(C)c3)C2)nn(C)c1=O (stereo not given) | 14.99% |
| Cc1ccccc1CN1C[C@@H](CN(C)CCO)[C@@H](CO)C1 | 4.643% |
| O=C1OCCC1N1CCN(c2ccc(O)cc2)CC1 (stereo not given) | 4.942% |
| CCn1nc(C)c2ccn(CC(=O)NC3CC3)c(=O)c21 | 112.9% |
| Cc1nc(Nc2ccc(Cl)cn2)sc1C(=O)NC(C)C | 4.933% |
| CC1CCCN(C(=O)c2cn(-c3ccc(C(F)(F)F)cn3)nn2)C1 (stereo not given) | -4.176% |
| CC(C)S(=O)(=O)N(C)C(=O)CCc1ccsc1 | -69.32% |
| N#Cc1ccc(OCCCN2CCc3cncnc3C2)cc1 | -6.561% |
| Cc1cc(C)n(CC2CCCN2C(=O)Cc2cn3ccsc3n2)n1 (stereo not given) | 5.291% |
| COc1ccc(O[C@H]2COCCN(C(=O)c3ccno3)C2)cc1 | -10.22% |
| CN(C)C(=O)Cc1ccc(NC(=O)NC2CC2)cc1 | -3.674% |
| Cc1nc[nH]c1CN1CCC(CNC(=O)c2cccc3cnccc23)C1 (stereo not given) | -8.641% |
| Cc1nc2ncnn2c(C)c1CCC(=O)Nc1cccn(C)c1=O | 1.385% |
| O=C1C(NCc2nnc3n2CCCC3)CCCN1c1cccc(F)c1 (stereo not given) | -1.768% |
| Cc1nc(CCN(C)C(=O)CN2C(=O)OC[C@@H]2c2ccccc2)no1 | 2.107% |
| CC(C)n1cc(C(=O)NCCN(C)C)c2n[nH]c(=O)c-2c1 | 115.3% |

| SMILES | Percent Effect |
| --- | --- |
| CC(C)Oc1ccc(CN2CCC(c3n[nH]c4ncccc34)CC2)cc1 | 97.82% |
| COc1cc(N2CCC3(CCN(Cc4cccnc4)C3=O)C2)ncn1 (stereo not given) | 116% |
| CCN1CCN(C(=O)c2cnc(Cc3c(Cl)cccc3Cl)nc2O)CC1 | 1.362% |
| CC(=O)NC(=O)C1(CCCc2ccncc2)CCN1 (stereo not given) | 96.13% |
| O=C1CC[C@H]2CN(c3ncc(F)cn3)CC[C@H]2N1CCc1c[nH]cn1 | -5.494% |
| COc1ccc(C)cc1CCNS(C)(=O)=O | 4.512% |
| O=c1[nH]nc(C2CC2)n1-c1cccc(Cl)c1 | 12.75% |
| CC(=O)N1CCC(NC(C)c2cnn(-c3ccc(F)cc3F)c2C)CC1 (stereo not given) | -2.797% |
| CCc1nnsc1-c1nc(C(C)C)nn1-c1ccc2c(c1)OCO2 | 11.97% |
| O=C(c1cnccn1)N1CCN2C[C@H](OCc3ccccn3)C[C@H]2C1 | 1.808% |
| CCCS(=O)(=O)N1CCC2(CN(c3cnn(C)c3)C(=O)CN2C)C1.O=C(O)C(F)(F)F (stereo not given) | -3.589% |
| O=C(O)c1cccnc1CN1CCCCC1CCc1ccccn1 (stereo not given) | 108.5% |
| COc1ccc(-c2nc(CC(=O)N(C)CCC#N)cs2)cc1OC | -11.11% |
| Cc1ccsc1C(=O)NCC1COCc2c(C)nnn2C1 (stereo not given) | -4.017% |
| CCNC(=O)N1CCC(NC(=O)NCCc2cc3ccccc3o2)C1 (stereo not given) | -2.435% |
| Cc1csc2ncn(C(C)Cc3cccnc3)c(=O)c12 (stereo not given) | -2.167% |
| Cc1ccc(C(=O)N2CCOC(c3ncc(CN(C)C)[nH]3)C2)cc1F (stereo not given) | 86.38% |
| CCC(CC)CNC(=O)N(C)C(C)c1ccccn1 (stereo not given) | -0.07078% |
| COc1ccc(CNC(=O)C2=NN(c3ccc(C)cc3)C(=O)CN2)cc1 | -36.41% |
| CC1=N[C@@]2(CC[C@@H]3CN(C(=O)NC(C)C)C[C@@H]32)C(=O)N1CC(C)C | 1.346% |
| Cc1cc(CCC(=O)N2CCOCC2)ccc1Br | 7.033% |
| C=C(C)CN(CC)S(=O)(=O)c1ccccc1C#N | -2.977% |

| SMILES | Percent Effect |
| --- | --- |
| COC(=O)N(C)CCCC(=O)Nc1[nH]nc(-c2ccncc2)c1C | -7.715% |
| CCN(Cc1cnn(CC)c1)C(=O)CN1C(=O)CCc2ccccc21 | -11.46% |
| Cc1cc(C)n(C2CN(CC(O)c3ccc4c(c3)OCO4)C2)n1 (stereo not given) | -2.648% |
| O=C(NCc1cnc2n1CCN(c1ncc(F)cn1)CC2)C1CCC1 | 15.93% |
| CCOC(=O)C(C)NC(=O)CCc1ccc(F)cc1 (stereo not given) | 2.833% |
| COC1CN(C(=O)NC2CCCC2)CCC(=O)N(C)c2ccccc21 (stereo not given) | 116.2% |
| c1cc(CCNc2ncnc3c2CCN(Cc2ccoc2)CC3)ccn1 | -12.64% |
| COc1cc(CNCCc2cnn(C)c2)cc2c1OCCO2 | -13.22% |
| CN(C)C(CNC(=O)c1cc2c([nH]c1=O)CCCC2=O)c1ccsc1 (stereo not given) | 7.24% |
| Cn1c2ncccc2c(=O)n1CC(=O)NCCc1c(F)cccc1F | 97.5% |
| COc1cccc(CNCc2cccnc2)c1 | 125.9% |
| Cc1nn(C)c(C)c1CN(C)c1nc(C2CCCC2)nc2c1cnn2C | 74.08% |
| CC(C)C(C)NC(=O)c1cccn1Cc1cccnc1 (stereo not given) | -0.09991% |
| O=C(O)C(F)(F)F.O=C(O)C(F)(F)F.c1cncc(C2COC3(CCN(Cc4nccs4)CC3)C2)c1 (stereo not given) | 106.4% |
| Cc1csc(C2CCCN(C(=O)c3cnc[nH]3)C2)n1 (stereo not given) | -6.546% |
| CC(C)CCc1nc(CN2CCOC(Cn3cncn3)C2)cs1 (stereo not given) | 124.3% |
| CNC(=O)c1ccc(CN(C)C(=O)Nc2nnc(C(C)C)s2)cc1 | 109.8% |
| O=C(O)C(F)(F)F.O=C(O)C(F)(F)F.c1ccc(OC2COC3(CCN(CC4CC4)CC3)C2)nc1 (stereo not given) | -30.37% |
| Cc1nsc(NC(=O)N2CCCCC2CCCO)n1 (stereo not given) | 3.459% |
| CCn1nc(C)cc1C(=O)N1CC[C@H](OC)[C@H]2CN(CC3CC3)C[C@H]21.O=C(O)C(F)(F)F | 3.94% |
| O=C(NC1CCCc2c1[nH]c1ccc(F)cc21)c1n[nH]c2c1CCC2 (stereo not given) | 132.4% |
| O=C(Cn1cc(I)cn1)N1CCOCC1 | 0.7374% |
